The record followed here is PubChem BioAssay (Tox21).

The nature of test [1]: qHTS assay to identify small molecule antagonists of the estrogen related receptor (ERR) signaling pathway from Tox21 library (AID 1224848). Also: nearly all actives have a fitted effect of over 50% in size. Also: potency is read from the fitted curve at half-maximal effect. In outline: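 First, 2,000 ERR cells per well were plated and held 6 h at 37 C/5% CO2. Next, compounds in DMSO were pinned in and left 18 h at 37 C. Finally, ONE-Glo was added and luminescence read after 30 min at room temperature.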
Background: In qHTS, concentration-response curves come from the screen itself.

A short description of test [2]: qHTS assay to identify small molecule agonists of the estrogen related receptor (ERR) signaling pathway from Tox21 library (AID 1224849; calls by dose curve; also: nearly all actives have a fitted effect of over 15% in size). Particulars: ERR reporter cell line, ONE-Glo luciferase, 18 h. The essentials: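 Luciferase activity in ERR pathway reporter cells served as the agonist readout; exposure lasted 18 h at 37 C, with ONE-Glo detection after 30 min at room temperature.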

The nature of test [3]: qHTS RealTime-Glo MT Cell Viability Assay in HepG2 cells - 24 hour (AID 1224867). Also: nearly all actives have a fitted effect of over 50% in size. In outline:
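HepG2 cells were seeded at 600 cells/well together with NanoLuc luciferase and a cell-permeant prosubstrate, preincubated 5 h at 37 C/5% CO2, then pin-dosed with compounds in DMSO. Nonlytic luminescence from viable cells was read at each time point.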

Test [4] in a line: qHTS RealTime-Glo MT Cell Viability Assay in HEK293 cells - 32 hour (AID 1224868). Also: nearly all actives have a fitted effect of over 50% in size. Also: potency is read from the fitted curve at half-maximal effect. The essentials:
(§1)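 HEK293 cells were seeded at 600 cells/well together with NanoLuc luciferase and cell-permeant prosubstrate, preincubated 5 h at 37 C/5% CO2, then given compound in DMSO by pintool. Luminescence from viable-cell prosubstrate reduction was read repeatedly over 40 h.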

A short description of test [5]: A CellTox Green Cytotoxicity Assay to monitor cytotoxicity in HEK293 cells - 0 hour (AID 1224869). Also: nearly all actives have a fitted effect of over 50% in size. The essentials:
(§2)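 Real-time, in one plate: 600 HEK293 cells/well with dead-cell DNA dye, pinned compound after 5 h, 37 C incubation over 40 h; viable cells give no appreciable fluorescence.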

A short description of test [6]: qHTS RealTime-Glo MT Cell Viability Assay in HepG2 cells - 40 hour (AID 1224870). Also: nearly all actives have a fitted effect of over 50% in size. In outline: (§3)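 HepG2 cells mixed with RealTime-Glo MT reagents (NanoLuc plus cell-permeant prosubstrate) were seeded at 600 cells/well, incubated 5 h at 37 C/5% CO2, then pinned with compounds in DMSO; nonlytic luminescence tracked viability during 40 h treatment.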
The nature of test [7]: A CellTox Green Cytotoxicity Assay to monitor cytotoxicity in HEK293 cells - 40 hour (AID 1224871). Also: nearly all actives have a fitted effect of over 45% in size. In outline: as §2
Test [8] in a line: qHTS RealTime-Glo MT Cell Viability Assay in HEK293 cells - 16 hour (AID 1224872). Also: nearly all actives have a fitted effect of over 50% in size. Also: potency is read from the fitted curve at half-maximal effect. In outline:
as §1

Test [9] can be described thus: qHTS RealTime-Glo MT Cell Viability Assay in HEK293 cells - 40 hour (AID 1224874). Also: nearly all actives have a fitted effect of over 50% in size. Also: potency is read from the fitted curve at half-maximal effect. Particulars: RealTime-Glo luminescence; max response: stronger effect = lower value. In outline:
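Kinetic, non-lysing viability readout. Seed HEK293 (600/well) with reagent, incubate 5 h at 37 C/5% CO2, pin 23 nL compound in DMSO, incubate at 37 C, read luminescence at 0, 8, 16, 24, 32, 40 h.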

Test [10] is described as follows: qHTS RealTime-Glo MT Cell Viability Assay in HepG2 cells - 8 hour (AID 1224873). Also: nearly all actives have a fitted effect of over 55% in size. In outline:
as §3

Several values for one entry are separate records, joined by “and”; a condition that tells them apart may be missing. Equal values may be shown once. Results filed as inconclusive are left out. Where a structure was tested more than once in an assay, its records may differ in their call. Activity calls are given as the source filed them. Unless noted, calls follow the shape of the dose curve; as a rule, active = well fitted curve in the direction sought with a large enough effect in the repeat runs; inconclusive = weak or mixed curves; inactive = no such curve, though single readings can be large; an effect the other way counts as inactive or inconclusive.
% is scaled to controls: 0 for no effect and ±100 for the full control effect.

Regarding `CC(C)CC(=O)CC(C)C`, the Potency entry in test [1], in [4], in test [7] and in test [8] was “inactive” in each case. The activity change, positive = activation in [2] (at 92.4 µM (top of the series)) is 0.354% (inactive) and 0.455% (inactive). The compound was called inactive in test [3], in [5] and in [6]. The max response in test [9] was 3.78% (inactive) and -11.6% (inactive).

For the compound `O=C(O)CCCC[C@@H]1SC[C@@H]2NC(=O)N[C@@H]21`, the Potency result in test [1], in [4], in test [7] and in test [8] was “inactive” each time. In addition, the activity change, positive = activation in test [2] (at 42.5 µM (top of the series)) was 7.51% (inactive); in test [2] (at 92.4 µM (top of the series)), 9.85% (inactive). Moreover, the compound was classed as inactive in test [3], in test [5] and in test [6]. Besides, the max response in test [9] was 6.98% (inactive) and 0.709% (inactive).

In the case of `CSCCC=O`, the Potency result in test [1], in [4], in test [7] and in test [8] was “inactive” in each case. The activity change, positive = activation in [2] (at 92.4 µM (top of the series)) is 9.1% (inactive) and 4.08% (inactive). Also, the result in test [3], in test [5], in test [6] and in test [10] was inactive. For the same compound, in test [9], the max response was 4.41% (inactive) and 31% (inactive).

As for `CCC(O)OCCCOC` (stereo not drawn), the Potency entry in [1], in test [4], in [7] and in test [8] was “inactive” throughout. Moreover, in [2] (at 92.4 µM (top of the series)), the activity change, positive = activation is 1.37% (inactive) and 8.84% (inactive). Further, the compound was called inactive in test [3], in [5], in test [6] and in [10].

Regarding `CCCCCCCCCCCCc1ccccc1`, the Potency entry in [1], in [4] and in [8] was “inactive” throughout. Also, the activity change, positive = activation in [2] (at 92.4 µM (top of the series)) is 9.43% (inactive) and 1.83% (inactive). In addition, the outcome in [3], in test [5] and in test [6] was inactive. The max response in test [9] was 7.72% (inactive) and -4.38% (inactive).

With `N[C@@H](Cc1cc(I)c(Oc2cc(I)c(O)c(I)c2)c(I)c1)C(=O)O`, the Potency result in test [1], in test [4] and in test [8] was “inactive” throughout. Moreover, the activity change, positive = activation in [2] (at 42.5 µM (top of the series)) is -1.09% (inactive) and 0.396% (inactive). The result in [3], in test [5] and in [10] was inactive. For the same compound, the max response in test [9] was 12.3% (inactive) and 0.808% (inactive).

`c1ccc2c(c1)ccc1ccccc12`: the Potency in test [1] was 47.2 µM (active) and 24.3 µM (active). The activity change, positive = activation in test [2] (at 92.4 µM (top of the series)) is -34.9% (inactive) and -32.3% (inactive). Further, the outcome in test [3], in [5] and in test [10] was inactive. For the same compound, the Potency result in test [4] and in test [8] was “inactive” each time.

Turning to `O=c1[nH]nnc2ccccc12`, the Potency result in [1], in [4], in test [7] and in test [8] was “inactive” each time. Further, in test [2] (at 92.4 µM (top of the series)), the activity change, positive = activation was 5.04% (inactive) and -0.708% (inactive). Besides, the compound was classed as inactive in test [3], in test [5], in test [6] and in test [10].

As to `Nc1cc([N+](=O)[O-])ccc1O`, the Potency result in test [1], in [4], in [7] and in test [8] was “inactive” throughout. Also, the activity change, positive = activation in test [2] (at 92.4 µM (top of the series)) was -4.29% (inactive) and 0.807% (inactive). Moreover, the compound was classed as inactive in [3], in [5] and in test [10]. Besides, the max response in test [9] was -21.5% (inactive) and -15.3% (inactive).

As for `CCCCCCCCCCCCCCCO`, the Potency result in test [1], in [4] and in [8] was “inactive” in each case. Also, the activity change, positive = activation in test [2] (at 92.4 µM (top of the series)) was -0.174% (inactive). Also, the outcome in [3], in test [5], in test [6] and in test [10] was inactive. Besides, in test [9], the max response is 0.0156% (inactive).

Turning to `COCCCOc1ccnc(CS(=O)c2nc3ccccc3[nH]2)c1C` (stereo not drawn), the Potency result in [1] and in test [7] was “inactive” each time. Further, the activity change, positive = activation in [2] (at 92.4 µM (top of the series)) was -25.6% (inactive). Moreover, the call in test [3] and in test [5] was inactive. The Potency in test [4] was 9.74 µM (active) and inactive; in [8], 10.9 µM (active) and inactive; in [9], 9.74 µM (active). The max response in [9] was -13.3% (inactive).

As to `CCCCC(CC)COC(=O)CS` (stereo not drawn), the Potency entry in test [1], in [7] and in test [8] was “inactive” in each case. The activity change, positive = activation in [2] (at 92.4 µM (top of the series)) is -0.266% (inactive) and -15.8% (inactive). Moreover, the outcome in [3], in test [5] and in test [6] was inactive. For the same compound, the Potency result in test [4] is “inactive and 17.4 µM (active)”.

As for `Cc1cccc(O)c1`, the Potency result in test [1], in test [4], in [7] and in test [8] was “inactive” in each case. The activity change, positive = activation in [2] (at 92.4 µM (top of the series)) was 8.59% (inactive) and 2.31% (inactive). Moreover, the call in [3], in test [5] and in test [6] was inactive. In [9], the max response is 3.75% (inactive) and 3.48% (inactive).

As to `OCC(CO)(CBr)CBr`, the Potency result in [1], in test [4] and in [8] was “inactive” in each case. Moreover, the activity change, positive = activation in test [2] (at 92.4 µM (top of the series)) was 2.42% (inactive) and 0.192% (inactive). Moreover, the call in test [3], in test [5], in test [6] and in test [10] was inactive.

In the case of `CC[C@H](C)C(=O)O[C@H]1C[C@@H](C)C=C2C=C[C@H](C)[C@H](CC[C@@H]3C[C@@H](O)CC(=O)O3)[C@H]21`, the Potency result in test [1], in test [4] and in [8] was “inactive” in each case. The activity change, positive = activation in [2] (at 42.5 µM (top of the series)) is 14.3% (active); in test [2] (at 92.4 µM (top of the series)) it was -46.9% (active) and 27.5% (active). The call in [3], in [5], in test [6] and in [10] was inactive.

On to `O=P(OC(CCl)CCl)(OC(CCl)CCl)OC(CCl)CCl`, for which the Potency in test [1] is 48.3 µM (active) and 54.5 µM (active); in [4] it was 24.4 µM (active) and 49 µM (active); in test [9], 21.8 µM (active) and 49 µM (active). In test [2] (at 92.4 µM (top of the series)), the activity change, positive = activation was -54.2% (inactive) and -40.7% (inactive). Further, the result in test [3], in test [5], in test [6] and in test [10] was inactive. Besides, the Potency entry in [7] was “inactive”.

Consider `CCCCC(CC)COC(=O)C(C#N)=C(c1ccccc1)c1ccccc1` (stereo not drawn), for which the Potency in test [1] was 23.7 µM (active). Moreover, the values for the activity change, positive = activation in test [2] (at 42.5 µM (top of the series)) and in test [2] (at 92.4 µM (top of the series)) were -38.1% (inactive) and -32.9% (inactive), respectively. The compound was called inactive in test [3] and in [5]. For the same compound, the Potency result in test [4], in [7] and in test [8] was “inactive” in each case. Besides, in [9], the max response is -27.4% (inactive).

With `Cc1ccc(N(C)C)cc1`, the result in test [3], in [5], in test [6] and in [10] was inactive. The Potency result in test [4], in [7] and in test [8] was “inactive” throughout. Further, the max response in test [9] is 0.353% (inactive) and -2.55% (inactive).

For `C[C@H]1C[C@H]2[C@@H]3CCC4=CC(=O)C=C[C@]4(C)[C@@]3(F)[C@@H](O)C[C@]2(C)[C@@]1(O)C(=O)CO`, the compound was called inactive in test [3], in test [5] and in test [6]. Besides, the Potency entry in test [4], in test [7] and in [8] was “inactive” throughout.

Take `O=C(O)c1ccc2c(c1)C(=O)OC2=O`: the compound was classed as inactive in test [3], in test [5] and in test [6]. Further, the Potency entry in [4] and in test [8] was “inactive” in each case.
